The record followed here is PubChem BioAssay AID2315 (National Center for Advancing Translational Sciences (NCATS), 2010).

Molecules are shown by their SMILES. In all, about 290,000 compounds went through this assay and about 27,000 (9.3%) were called active. The entries come from a sample that favours actives as a whole. A number with no mark means an inactive call. Cut-off read from the data, not from the text of the source: active = inhibition mostly above about 28% (no sharp cut-off); inactive = mostly below about 43%.

A short description of the assay: A qHTS for Small Molecule Inhibitors of Shiga Toxin. Note: 0% is about no effect. Particulars: Vero cells, Shiga toxin protein synthesis inhibition reporter; at 38.7 µM, hits give high values.
Take `Cc1ccc(NC(=O)c2ccccn2)cc1S(=O)(=O)N1CCOCC1`: the inhibition is 28%.
On to `COC(=O)CSc1nnc(-c2cccnc2)o1`, for which the inhibition was 8.44%.
Regarding `CCOC(=O)N1CCN(C(=O)C2CCN(S(=O)(=O)c3cc(Cl)ccc3OCC)CC2)CC1`, the inhibition was -12.3%.
Regarding `COc1ccc(/C=N/Nc2nc3ccccc3c(=O)[nH]2)cc1`, the inhibition is 60.8% (active).
Consider `COCCCNC(=O)CN1C(=O)CSc2ccc(S(=O)(=O)N3CCOCC3)cc21`, for which the inhibition was 15.9%.
`COCCNc1cc(-c2ccccc2)nc2cc(-c3cccc(F)c3)nn12`: the inhibition is 13.9%.
On to `Cc1cccc(N(C(=O)Cc2cccs2)C(C(=O)NCc2ccco2)c2ccncc2)c1` (configuration not stated), for which the inhibition is 2.84%.
As for `CN(CCN1CCOCC1)Cc1nc(-c2ccc3c(c2)OCO3)no1`, the figure is 13.4%; as for `O=C(COc1ccc(Cl)cc1)Nc1ccc2oc(=O)ccc2c1`, 6.26%; as for `COCc1ccc(CN2CCC(Oc3ccc(C(=O)NCc4ccccn4)cc3)CC2)o1`, -9.34%.
Regarding `CCOC(=O)c1ccccc1CN1C(=O)c2ccccc2S1(=O)=O`, the inhibition is -3.65%.
Regarding `O=C(Nc1cccc(O)c1)c1ccc(C(=O)c2ccccc2)o1`, the inhibition is 88% (active).
Regarding `COc1ccc(CCNS(=O)(=O)c2cccc3cccnc23)cc1OC`, the inhibition is 18.1%.
As for `CCOc1ccc(OCCSc2nc3ccccc3n2CC(=O)O)cc1`, the figure is 1.74%.
As for `COc1ccc(C(=O)CC(=O)C(=O)Nc2cc([N+](=O)[O-])ccc2OC)cc1`, the inhibition is -3.5%.
Take `C/C(CC(=O)Nc1ccc(Cl)cc1)=N\NC(=O)C(=O)NCCO`: the inhibition was 12%.
The result for `Cc1cccc(C(=O)N2CCC(c3nc4ccccc4s3)CC2)c1` reads -12.1%; that for `Cc1ccc(C(=O)N2CCC(n3nccc3NC(=O)Nc3cccc(F)c3)CC2)cn1`, -8.38%.
Regarding `CC[C@]1(c2ccccc2OC)C(=O)N(C(=O)OC)N1C(=O)OC`, the inhibition is 35.6% (active).
The result for `C=CCSc1nnc(N2C(=O)C(O)=C(C(=O)c3ccco3)C2c2ccc(F)cc2)s1` (configuration not stated) reads 19.6%; that for `COc1ccccc1C1CCN(C(=S)Nc2ccc(Br)cc2)CC1`, 47.5% (active).
The result for `O=C(NCc1ccccc1)c1onc(CSc2nc3ccccc3[nH]2)c1C(=O)NCc1ccccc1` reads -3.72%; that for `O=C(NCCc1nnc2ccc(SCC(=O)N3CCOCC3)nn12)c1ccccc1`, -1.17%.
Regarding `CCOc1ccccc1NC(=S)NC(=O)CCc1ccccc1`, the inhibition is -2.78%.
As to `Cc1ccc(COc2ccc(/C=N/NC(=O)CN3CCCCC3)cc2)cc1`, the inhibition was 87.5% (active).
The result for `CCOC(=O)c1ccc2[nH]c3c(c2c1)CCCC3NC=O` (configuration not stated) reads 90.9%; that for `COc1cccc(C(=O)Nc2cccnc2)c1OC`, 2.65%; that for `c1ccc(Nc2nc(N3CCOCC3)c3ccccc3n2)cc1`, -9.05%.
As for `O=C(CCc1ccc(S(=O)(=O)NC2CCCCC2)cc1)NCc1ccccc1`, the figure is -10%.
Turning to `CC(C)=C(NC(=O)c1ccccc1)C(=O)N/N=C(\C)c1ccccc1O`, the inhibition was -2.93%.
As for `Cc1ccc(CNC(=O)CCC(=O)N2CC(C)Sc3ccccc32)cc1` (configuration not stated), the figure is 10.9%; as for `Cc1cccc(NC(=O)COc2ccccc2C)n1`, 99.9% (active).
The result for `COc1cccc(OC)c1C(=O)NC(=S)Nc1ccc(N2CCOCC2)c(Cl)c1` reads 44.5%.
Turning to `CC(C)NS(=O)(=O)c1ccc(OCC(=O)Nc2ccc3c(c2)OCCO3)cc1`, the inhibition is -9.12%.
Turning to `C/C(=N\NC(=O)OC(C)(C)C)c1ccc[nH]1`, the inhibition is 94.2% (active).
The result for `CC(=O)c1nn(-c2cccc(C(F)(F)F)c2)c(=O)[nH]c1=O` reads 21.6%.
As to `Cc1cc2oc(=O)cc(CN(C)Cc3ccc(OC(F)F)cc3)c2cc1Cl`, the inhibition is 17.5%.
For `Cc1cc(F)ccc1NC(=S)NCCc1ccccc1`, the inhibition is 6.98%.
As for `Cc1ccc(/C=C2\SC(=S)N(CCC(=O)Nc3ccc(O)cc3)C2=O)cc1`, the inhibition was 0.715%.
For the compound `Nc1cccc(-c2cc(-c3ccccc3)nc(-c3cccc(N)c3)n2)c1`, the inhibition is -3.83%.
For `Cc1ccccc1OCC(=O)Nc1nc(C)c(C(=O)N(C)C)s1`, the inhibition was 13.1%.
As for `CC(Oc1cccc(NC(=O)c2cccs2)c1)C(=O)c1ccccc1` (configuration not stated), the figure is 36.4%.
The result for `Cc1c(NC(=S)NCc2ccc(F)cc2)cccc1[N+](=O)[O-]` reads -13.6%; that for `Cc1c(N=Nc2ccc(N(C)C)cc2)c(=O)n(-c2ccccc2)n1C`, 55.4% (active); that for `COc1ccc(/C=C/c2noc(-c3ccccc3OC(C)=O)n2)cc1`, 50.5% (active).
Consider `O=C(COC(=O)c1ccccc1)Nc1ccccc1Sc1ccccc1`, for which the inhibition was -9.76%.
As for `O=[N+]([O-])c1ccccc1NCc1ccc(Cl)cc1`, the figure is 48.7% (active); as for `Cc1ccc(C(=O)N/C(=C/c2cccnc2)C(=O)O)cc1`, 14.9%; as for `O=C(/C=C\c1ccc2c(c1)OCO2)NC1(C(=O)Nc2ccc3c(c2)OCCO3)CCCCC1`, -4.85%.
The result for `CCOc1ccc(NC(=O)[C@H](C)NC(=O)C2CC(=O)N(c3ccc(OC)cc3)C2)cc1` (some centres not stated) reads -4.28%; that for `CC(C)(C)SCCSC1=CC(=O)CC(c2ccccc2)C1` (configuration not stated), 75.7% (active); that for `COC(=O)c1ccc(NC(=O)CSc2nncn2-c2cccnc2)cc1`, 29.9%.
Consider `CCOc1ccc(CN2CCC(n3nccc3NC(=O)C3CC3)CC2)cc1CO`, for which the inhibition was -3.78%.
For `CC(=O)Nc1ccc(S(=O)(=O)NCC2CCC(C(=O)NCCc3ccccc3)CC2)cc1` (configuration not stated), the inhibition is 3.01%.
As for `O=C(CC1CCCCC1)NCc1ccco1`, the figure is -2.21%.
The result for `Cc1cc(C)c(NC(=O)CSc2nc3ccncc3[nH]2)c(C)c1` reads -6.43%; that for `N#Cc1c(-c2ccccc2)cc(-c2ccccc2)nc1SCC(=O)O`, -7.81%.
Regarding `CCCC(=O)Nc1ccc2c(c1)nc(CCNC(=O)c1ccco1)n2C`, the inhibition was -1.85%.
The result for `CCN(Cc1ccccc1)C(=O)CCS(=O)(=O)c1ccc2c(c1)oc(=O)n2C` reads 0.994%; that for `O=C(NCc1cccc(Cl)c1)C1CCN(c2nnc(N3CCCC3=O)s2)CC1`, -4.8%; that for `NS(=O)(=O)c1ccc(NC(=S)NC(=O)c2cccnc2)cc1`, -16%.
As for `O=C(Cc1ccc(Cl)cc1)NC(=S)Nc1ccccc1O`, the figure is -14.5%; as for `COc1ccc(Cn2c(=S)[nH]c3cc(C(=O)N4CCCCC4)ccc3c2=O)cc1`, -3.58%.
On to `COc1cc(NC(=O)c2cccs2)ccc1NC(=O)c1ccccc1Cl`, for which the inhibition is 39.7%.
For the compound `CCOC(=O)CSc1nnc(-c2ccc([N+](=O)[O-])cc2)o1`, the inhibition is 7.13%.
Consider `COc1ccc(NC(=O)CCS(=O)(=O)c2cc3c(cc2Cl)NC(=O)CO3)cc1OC`, for which the inhibition was -4.27%.
The result for `Cc1nn(Cc2ccc(Cl)c(Cl)c2)c(C)c1NC(=O)c1cc(C2CC2)on1` reads 12.5%; that for `C=CCNc1nc(N)c([N+](=O)[O-])c(NC2CCCCC2)n1`, 14.1%; that for `CN(c1ccc(OCC(=O)O)cc1)S(=O)(=O)c1ccc2ccccc2c1`, -4.36%.
The result for `COc1ccccc1CCNC(=O)c1c(C)nn(CC(C)C)c1Cl` reads 62.8% (active).
Turning to `Cc1nn(C)c(Cl)c1CN1CCC(n2nccc2NC(=O)C2CCCC2)CC1`, the inhibition was -4.44%.
For the compound `CSCc1ccc(C(=O)Nc2cc(C)cc(C)c2)cc1`, the inhibition was 39% (active).
The result for `Cc1ccc(S(=O)(=O)NC2CCCCCC2)cc1C(N)=O` reads -3.95%; that for `O=C(Nc1cccc(-c2cccc(Cl)c2)c1)C1CCN(C2CCC2)CC1`, 18.3%.
With `COC(=O)c1ccc2c(=O)n(CCN3CCOCC3)c(SCC(=O)Nc3cccc(OC)c3)nc2c1`, the inhibition was -7.42%.
The result for `COc1ccc(CNC(=O)CN(C(=O)c2csnn2)c2cnc3ccccc3c2)cc1` reads -8.3%.
For the compound `CC(=O)Oc1ccc(NC(=O)CCC2CCCCC2)c(C(=O)O)c1`, the inhibition is 9.77%.
In the case of `CCN(CC)CCNC(=O)CCCCCn1c(=O)[nH]c2cc(C(=O)OC)ccc2c1=O`, the inhibition was 11.7%.
For the compound `O=C(Nc1cccc(NC(=O)c2ccco2)c1)c1cnccn1`, the inhibition is 7.98%.
For the compound `CC(=O)c1ccc(NC(=O)c2sc3nc4n(c(=O)c3c2C)CCCCC4)cc1`, the inhibition is 81.1% (active).
As to `Cc1ccccc1C(=O)NC(=S)Nc1ccc(N2CCN(C(=O)c3ccccc3)CC2)cc1`, the inhibition was -15.7%.
On to `CC(=O)Oc1ccccc1C(=O)Nc1ncc([N+](=O)[O-])s1`, for which the inhibition was 77.1% (active).
The result for `CCOc1ccc(C(=O)Nc2cccc(-c3ccc4nncn4n3)c2)cc1` reads 35.1%; that for `COc1ccc(/C=C2\SC(=S)N(CC(=O)NNC(=O)c3ccncc3)C2=O)cc1`, 30.3%.
The result for `O=C(O)C(c1ccccc1)N1C(=O)/C(=C\c2ccc(-c3cccc(Cl)c3)o2)SC1=S` (configuration not stated) reads -2.95%.
`Cc1nc(C)c(-c2csc(NCCc3ccccc3)n2)s1`: the inhibition was 13.4%.
As for `C/C(=N\NC(=O)c1nc(C)cc(C)n1)c1ccccc1`, the figure is 86.5% (active); as for `O=C(Nc1ccc2c(c1)CCC2)c1cccc(S(=O)(=O)N2CCN(c3ccc(F)cc3)CC2)c1`, 86.5% (active).
Turning to `COCCNC(=O)COc1ccccc1C`, the inhibition was -1.68%.
As for `Cc1cccn2c(=O)c3cc(C(=O)NC4CCCCC4)sc3nc12`, the figure is -2.1%; as for `CCOC(OCC)c1ccc(/C=C\c2nccc(N)n2)cc1`, 62.4% (active); as for `CC(C)CC(=O)Nc1ccc(Cc2ccncc2)cc1`, -5.26%.
As for `Cc1nc(/N=C(\N)NC(=O)NC2CCCCC2)nc2ccccc12`, the figure is 30.3% (active); as for `N#Cc1c(-c2ccc(F)cc2)nc(-c2ccccc2)[nH]c1=O`, -4.47%; as for `Cc1ccccc1NC(=O)CCNS(=O)(=O)c1ccc2[nH]c(=O)oc2c1`, -2.35%.
Regarding `CC(C)(C)C(=O)c1cnc(Nc2ccccc2)s1`, the inhibition was 87% (active).
The result for `O=C(Nc1ccc(C(=O)O)c(O)c1)c1ccccc1` reads 2.52%.
